Data taken from PubChem BioAssay AID602455 (Southern Research Specialized Biocontainment Screening …, 2012).
Entries with a potency or affinity are not part of this list. Active and inactive are the calls of the source. The rule behind the calls is not given here.

assay: VEEV TC 83 infected cells, CPE inhibition, confirmatory, 50 µM top (AID 602455); settings: series mostly up to 50 µM

Question: For O=C(Cc1cccs1)Nc1nc2ccccc2s1, which outcome is on record?
Answer: Its outcome is “inactive”.

Question: For O=C(Nc1nc2c(s1)CCCC2)c1cccs1, which outcome is on record?
Answer: The outcome was “inactive”.

Question: For O=C(Cc1cccs1)Nc1nccs1, which outcome is on record?
Answer: Its outcome is “inactive”.
